Assay [1] can be described thus: qHTS assay for measurement of the activity of small molecule inhibitors on Zika virus induced Caspase-3 activity in human iPSC derived neural progenitor cells (hNPCs) (AID 1224857). Further: nearly all actives have a fitted effect of over 65% in size. A digest of the protocol: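 After overnight (16–20 h) culture at 350 cells/well, hNPCs get compound, then ZIKV 2 FFU/cell one hour later. Six hours on, Caspase-Glo 3/7 is added and luminescence measured.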

Assay [2] is described as follows: qHTS assay for measurement of the activity of small molecule inhibitors on Zika virus induced Caspase-3 activity in human astrocytoma cells (AID 1224859). A digest of the protocol:
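Inhibition of Zika-induced caspase-3/7 activity: SNB-19 cells, 1 h compound pretreatment, ZIKV 2 FFU/cell for 6 h at 37 C, Caspase-Glo luminescence read-out.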
For orientation: In qHTS, concentration-response curves come from the screen itself.

Assay [3] can be described thus: Natriuretic polypeptide receptor (hNpr1) antagonism - Pilot counterscreen GloSensor control cell line (AID 1347045; calls by dose curve; further: potency means the concentration at half of the fitted maximal effect). The procedure, abridged:
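The SNP-driven cGMP luminescence signal (50 uM, 20 min, room temperature) was measured in GloSensor HEK293 control cells. Compounds were tested as a LOPAC titration series and preincubated for 30-50 min.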

Assay [4] deals with Atrial natriuretic peptide receptor 1 (Homo sapiens) (UniProt P16066). In words: Natriuretic polypeptide receptor (hNpr1) antagonism - Pilot screen (AID 1347049; calls by dose curve;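 further: agonist-evoked cGMP luminescence read 20 min after hNppA addition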; further: potency means the concentration at half of the fitted maximal effect). A digest of the protocol: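 cGMP-sensor HEK293/hNpr1 cells, 1500/well, plated overnight at 37C. 2% GloSensor reagent, 2 h RT. Compound (23 nL pin transfer) 30 min RT, baseline luminescence pre-read. 0.1 nM hNppA, 20 min RT, post-read.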

The target of assay [5] is Atrial natriuretic peptide receptor 2 (Homo sapiens) (UniProt P20594). The assay is described as follows: Natriuretic polypeptide receptor (hNpr2) antagonism - Pilot subtype selectivity assay (AID 1347050; calls by dose curve; further: potency means the concentration at half of the fitted maximal effect). A digest of the protocol: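 Luminescence from a genetically encoded cGMP luciferase biosensor in hNpr2-expressing HEK293 cells is read before and 20 min after adding 1 nM hNppC. Test compounds, in interplate 1:5 titrations, are added 30-50 min ahead of the agonist.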

Assay [6] can be described thus: NS1 protein of Zika virus - qHTS assay to identify small molecule inhibitors in human HEK 293 cells (AID 1347053). Further: series mostly up to about 46 µM; nearly all actives have a fitted effect of over 55% in size. A digest of the protocol:
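In this cell-based screen, HEK 293 cultures received compound for one hour before Zika MR766 at MOI = 0.5. NS1 was quantified 24 hours later by TR-FRET, normalized to virus-free wells and infected wells.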

The target in assay [7] is T1, Tyrosine-protein phosphatase non-receptor type substrate 1 (Homo sapiens) + Leukocyte surface antigen CD47 (Homo sapiens) (UniProt P78324+Q08722). In words: CD47-SIRPalpha protein protein interaction - LANCE assay qHTS validation (AID 1347057; active means well fitted curve in the direction sought with a large enough effect in the signal ratio, with a control signal flat, not every such curve was filed as active; the % refers to the signal ratio; further: potency means the concentration at half of the fitted maximal effect). A digest of the protocol:
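Inhibition of soluble CD47/SIRPalpha ectodomain association by titrated compounds, measured as 665/615 nm time-resolved FRET ratio after sequential 30 min room-temperature incubations.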
(In general: TR-FRET usually uses a lanthanide donor and a delayed reading to cut background.)

The target in assay [8] is T1, Tyrosine-protein phosphatase non-receptor type substrate 1 (Homo sapiens) + Leukocyte surface antigen CD47 (Homo sapiens). The assay is described as follows: CD47-SIRPalpha protein protein interaction - Alpha assay qHTS validation (AID 1347059).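 Further: bead proximity luminescence from CD47 binding SIRPalpha after compound preincubation with SIRPalpha.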 Further: potency means the concentration at half of the fitted maximal effect. A digest of the protocol: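 SIRPalpha-biotin 25 nM + cpd, 30 min RT, dark; add CD47-His 12.5 nM, 30 min; add Ni-NTA/SAV beads 10 ug/mL, 30 min; AlphaScreen. Buffer PBS pH 7.4 + 0.05% IGEPAL CA-630. Non-biotinylated SIRPalpha as control inhibitor.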

For assay [9], the target named is Parathyroid hormone/parathyroid hormone-related peptide receptor (Homo sapiens) (UniProt Q03431). In words: qHTS for PTHR1 Agonists: Optimization Screen against the NCGC LOPAC library (AID 1347079).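 Further: GloSensor cAMP luminescence in HEK-293 GP2 cells expressing human PTHR1 with IBMX.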 A digest of the protocol: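 Signal increase flags agonism. GP2 cells, derived from HEK-293, express human PTHR1 and a GloSensor cAMP construct.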
Assay [10] concerns the target N-terminal Xaa-Pro-Lys N-methyltransferase 1 (Homo sapiens) (UniProt Q9BV86). In words: qHTS Assay for Inhibitors of N-terminal methyltransferase 1 (NTMT1): LOPAC validation of the NTMT1 SAHH-coupled ThioGlo3 Assay (AID 1347143).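 Further: SAH from peptide methylation measured as thiol fluorescence via SAHH coupling and ThioGlo3; nearly all actives have a fitted effect of over 70% in size.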 Further: potency means the concentration at half of the fitted maximal effect. The procedure, abridged: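 Steps: dispense 125nM NTMT1; pin-transfer test compounds at several concentrations, with 1uM RCC1-6 peptide as control; incubate 1 min; start with reagent holding 100uM SAM, 10uM SAHH, 15uM ThioGlo3; read at 0 and 30 min.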

Assay [11] deals with Zika virus NS2B-NS3 protease (unlinked). The assay is described as follows: Optimization of GU AMC qHTS for Zika virus inhibitors: Unlinked NS2B-NS3 protease assay (AID 1347151). Further: nearly all actives have a fitted effect of over 80% in size. Further: potency means the concentration at half of the fitted maximal effect. A digest of the protocol:
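Noncovalent complex of NS2B hydrophilic domain and NS3 protease domain, 25 nM final, in 10 mM Tris-HCl pH 8.0, 0.01% Tween 20. AMC fluorescence change over 15 min at room temperature was fitted to a 4-parameter Hill equation.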

The target of assay [12] is T1, Tyrosine-protein phosphatase non-receptor type substrate 1 (Homo sapiens) + Leukocyte surface antigen CD47 (Homo sapiens). In words: CD47-SIRPalpha protein protein interaction - HTRF assay qHTS validation (AID 1347058; active means well fitted curve in the direction sought with a large enough effect in the signal ratio, not every such curve was filed as active; the % refers to the signal ratio; further: series mostly up to about 38 µM). The procedure, abridged:
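Soluble extracellular domains (6His-CD47, Avi-tag-biotinylated SIRPalpha) in PBS pH 7.4 with 0.05% IGEPAL CA-630. Compounds were preincubated 30 min at RT with CD47 and anti-His-Eu, then SIRPalpha and SAV-XL665 were added. TR-FRET 665/615 ratio.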

Assay [13] deals with Furin (Homo sapiens) (UniProt P09958). In words: Furin counterscreen qHTS for Zika virus inhibitors (AID 1347149).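 Further: purified recombinant full-length human furin enzyme at 5 nM; fluorescence gain from furin cutting a BOC-RVRR-AMC peptide substrate over 15 min; top concentration of the series differs between compounds; nearly all actives have a fitted effect of over 70% in size.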 The procedure, abridged: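 Counterscreen measures cleavage of 2 microM BOC-RVRR-AMC, below its ~15 microM Km, by 5 nM full-length human furin at pH 7.0 after a 15-min compound preincubation. Inhibition derives from the 15-min fluorescence increase at 37C.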
Background: The purpose of a counterscreen is to sort out artefacts and off-target activity.

Each structure is given as a SMILES string. Records with an inconclusive call do not appear. Active and inactive are the calls of the source. Unless noted, the call rests on the fitted dose curve; in most records, active means well fitted curve in the direction sought with a large enough effect; inconclusive means small, poorly fitted or top-dose-only effect, or another doubt; inactive means no such curve, though single readings can be large; an effect the other way counts as inactive or inconclusive.

T1 sequence (P78324 whole entry, looked up, the tested form may be a part): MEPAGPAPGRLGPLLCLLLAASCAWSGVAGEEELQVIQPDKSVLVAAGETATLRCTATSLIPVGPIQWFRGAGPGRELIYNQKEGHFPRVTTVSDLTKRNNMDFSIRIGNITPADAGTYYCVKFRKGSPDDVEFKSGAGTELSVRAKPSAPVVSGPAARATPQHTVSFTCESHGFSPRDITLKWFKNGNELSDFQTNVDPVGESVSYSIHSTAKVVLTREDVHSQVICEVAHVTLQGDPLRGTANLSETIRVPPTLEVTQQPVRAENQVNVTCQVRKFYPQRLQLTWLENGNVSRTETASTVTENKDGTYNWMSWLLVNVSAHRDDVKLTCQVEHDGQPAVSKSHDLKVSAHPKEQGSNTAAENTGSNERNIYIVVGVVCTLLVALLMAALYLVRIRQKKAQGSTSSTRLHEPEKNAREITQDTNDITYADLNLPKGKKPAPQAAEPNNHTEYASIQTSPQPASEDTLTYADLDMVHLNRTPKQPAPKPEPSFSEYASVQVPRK
T1 sequence (Q08722 whole entry, looked up, the tested form may be a part): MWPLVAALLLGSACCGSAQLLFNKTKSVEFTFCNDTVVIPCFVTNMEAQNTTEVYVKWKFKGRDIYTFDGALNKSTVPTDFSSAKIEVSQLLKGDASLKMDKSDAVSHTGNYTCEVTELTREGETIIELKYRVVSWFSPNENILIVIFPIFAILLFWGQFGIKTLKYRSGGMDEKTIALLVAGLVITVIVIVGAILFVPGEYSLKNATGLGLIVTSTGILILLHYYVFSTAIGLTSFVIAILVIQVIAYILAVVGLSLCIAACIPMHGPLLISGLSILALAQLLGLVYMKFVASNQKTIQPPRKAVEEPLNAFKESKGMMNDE
Chain of Atrial natriuretic peptide receptor 1 (Homo sapiens) (P16066 whole entry, looked up): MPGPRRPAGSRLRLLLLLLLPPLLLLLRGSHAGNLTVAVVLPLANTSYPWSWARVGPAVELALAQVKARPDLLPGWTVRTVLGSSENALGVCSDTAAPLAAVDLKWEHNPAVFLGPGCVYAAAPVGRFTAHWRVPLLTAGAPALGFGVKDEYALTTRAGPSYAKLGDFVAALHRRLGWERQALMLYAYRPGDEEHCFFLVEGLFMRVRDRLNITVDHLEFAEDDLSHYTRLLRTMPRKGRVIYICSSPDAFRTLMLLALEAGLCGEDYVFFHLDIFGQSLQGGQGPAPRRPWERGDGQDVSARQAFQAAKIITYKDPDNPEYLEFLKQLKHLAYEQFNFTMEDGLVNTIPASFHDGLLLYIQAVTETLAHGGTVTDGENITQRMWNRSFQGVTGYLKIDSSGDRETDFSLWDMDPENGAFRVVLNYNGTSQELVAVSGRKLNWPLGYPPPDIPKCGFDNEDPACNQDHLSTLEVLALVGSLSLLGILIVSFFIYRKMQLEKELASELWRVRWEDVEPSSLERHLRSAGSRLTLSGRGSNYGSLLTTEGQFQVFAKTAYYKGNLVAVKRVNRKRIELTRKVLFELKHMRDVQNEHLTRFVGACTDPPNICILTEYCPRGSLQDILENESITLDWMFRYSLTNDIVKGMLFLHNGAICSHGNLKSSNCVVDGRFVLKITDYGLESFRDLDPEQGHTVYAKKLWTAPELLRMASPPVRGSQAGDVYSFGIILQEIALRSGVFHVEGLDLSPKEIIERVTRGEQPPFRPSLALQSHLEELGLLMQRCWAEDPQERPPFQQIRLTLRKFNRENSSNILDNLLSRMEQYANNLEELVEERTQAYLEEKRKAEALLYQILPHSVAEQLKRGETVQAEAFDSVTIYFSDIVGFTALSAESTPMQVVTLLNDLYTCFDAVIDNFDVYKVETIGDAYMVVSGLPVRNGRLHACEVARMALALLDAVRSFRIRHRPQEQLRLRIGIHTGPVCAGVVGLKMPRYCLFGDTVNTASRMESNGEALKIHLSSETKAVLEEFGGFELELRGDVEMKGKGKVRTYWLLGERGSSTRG
Chain of Parathyroid hormone/parathyroid hormone-related peptide receptor (Homo sapiens) (Q03431 whole entry, looked up): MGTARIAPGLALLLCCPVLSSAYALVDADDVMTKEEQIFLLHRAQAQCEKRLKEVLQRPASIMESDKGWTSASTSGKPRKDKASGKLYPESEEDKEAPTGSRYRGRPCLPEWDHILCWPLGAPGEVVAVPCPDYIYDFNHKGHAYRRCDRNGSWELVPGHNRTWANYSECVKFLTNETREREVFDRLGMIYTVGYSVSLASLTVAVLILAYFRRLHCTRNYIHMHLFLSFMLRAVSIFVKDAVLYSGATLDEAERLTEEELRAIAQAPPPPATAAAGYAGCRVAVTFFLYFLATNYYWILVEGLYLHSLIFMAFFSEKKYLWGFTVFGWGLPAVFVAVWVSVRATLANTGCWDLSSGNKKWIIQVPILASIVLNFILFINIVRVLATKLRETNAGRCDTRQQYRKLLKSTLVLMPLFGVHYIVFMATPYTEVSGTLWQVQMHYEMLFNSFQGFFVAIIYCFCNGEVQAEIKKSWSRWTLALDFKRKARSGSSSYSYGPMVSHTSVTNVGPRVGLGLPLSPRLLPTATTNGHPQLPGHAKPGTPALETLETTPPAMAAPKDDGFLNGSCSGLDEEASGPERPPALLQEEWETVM
Chain of N-terminal Xaa-Pro-Lys N-methyltransferase 1 (Homo sapiens) (Q9BV86 whole entry, looked up): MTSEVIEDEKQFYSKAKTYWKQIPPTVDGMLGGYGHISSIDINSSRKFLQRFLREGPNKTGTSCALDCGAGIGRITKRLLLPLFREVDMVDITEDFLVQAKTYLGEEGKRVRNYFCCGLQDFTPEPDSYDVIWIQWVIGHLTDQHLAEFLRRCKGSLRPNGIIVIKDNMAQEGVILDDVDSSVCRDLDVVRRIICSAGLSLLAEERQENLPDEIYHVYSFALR
Chain of Atrial natriuretic peptide receptor 2 (Homo sapiens) (P20594 whole entry, looked up): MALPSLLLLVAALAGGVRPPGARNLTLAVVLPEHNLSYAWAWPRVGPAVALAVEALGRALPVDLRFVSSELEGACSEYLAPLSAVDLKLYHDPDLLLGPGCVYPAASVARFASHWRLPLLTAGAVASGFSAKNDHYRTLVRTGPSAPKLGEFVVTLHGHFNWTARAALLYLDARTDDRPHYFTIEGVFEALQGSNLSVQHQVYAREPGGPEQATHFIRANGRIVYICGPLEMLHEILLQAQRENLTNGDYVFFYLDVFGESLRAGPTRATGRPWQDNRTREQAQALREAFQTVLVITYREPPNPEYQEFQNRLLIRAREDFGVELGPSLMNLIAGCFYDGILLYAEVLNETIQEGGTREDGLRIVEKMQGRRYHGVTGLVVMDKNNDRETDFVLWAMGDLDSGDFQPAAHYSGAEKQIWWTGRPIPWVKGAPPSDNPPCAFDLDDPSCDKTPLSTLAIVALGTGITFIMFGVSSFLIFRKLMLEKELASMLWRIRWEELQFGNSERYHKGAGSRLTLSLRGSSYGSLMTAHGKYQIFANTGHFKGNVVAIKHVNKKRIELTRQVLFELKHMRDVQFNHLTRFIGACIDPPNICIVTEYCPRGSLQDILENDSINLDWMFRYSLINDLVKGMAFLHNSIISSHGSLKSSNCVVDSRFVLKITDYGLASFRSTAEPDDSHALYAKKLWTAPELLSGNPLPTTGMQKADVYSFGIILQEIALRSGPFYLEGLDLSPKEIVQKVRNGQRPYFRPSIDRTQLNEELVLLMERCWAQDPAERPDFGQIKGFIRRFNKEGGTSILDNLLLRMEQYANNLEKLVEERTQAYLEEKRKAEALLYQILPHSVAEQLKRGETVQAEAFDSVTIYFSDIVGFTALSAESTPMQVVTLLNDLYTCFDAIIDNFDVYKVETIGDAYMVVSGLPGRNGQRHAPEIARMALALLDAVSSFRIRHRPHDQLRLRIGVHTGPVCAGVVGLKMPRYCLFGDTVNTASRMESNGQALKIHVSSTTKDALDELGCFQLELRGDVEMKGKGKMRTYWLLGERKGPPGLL
Chain of Furin (Homo sapiens) (P09958 whole entry, looked up): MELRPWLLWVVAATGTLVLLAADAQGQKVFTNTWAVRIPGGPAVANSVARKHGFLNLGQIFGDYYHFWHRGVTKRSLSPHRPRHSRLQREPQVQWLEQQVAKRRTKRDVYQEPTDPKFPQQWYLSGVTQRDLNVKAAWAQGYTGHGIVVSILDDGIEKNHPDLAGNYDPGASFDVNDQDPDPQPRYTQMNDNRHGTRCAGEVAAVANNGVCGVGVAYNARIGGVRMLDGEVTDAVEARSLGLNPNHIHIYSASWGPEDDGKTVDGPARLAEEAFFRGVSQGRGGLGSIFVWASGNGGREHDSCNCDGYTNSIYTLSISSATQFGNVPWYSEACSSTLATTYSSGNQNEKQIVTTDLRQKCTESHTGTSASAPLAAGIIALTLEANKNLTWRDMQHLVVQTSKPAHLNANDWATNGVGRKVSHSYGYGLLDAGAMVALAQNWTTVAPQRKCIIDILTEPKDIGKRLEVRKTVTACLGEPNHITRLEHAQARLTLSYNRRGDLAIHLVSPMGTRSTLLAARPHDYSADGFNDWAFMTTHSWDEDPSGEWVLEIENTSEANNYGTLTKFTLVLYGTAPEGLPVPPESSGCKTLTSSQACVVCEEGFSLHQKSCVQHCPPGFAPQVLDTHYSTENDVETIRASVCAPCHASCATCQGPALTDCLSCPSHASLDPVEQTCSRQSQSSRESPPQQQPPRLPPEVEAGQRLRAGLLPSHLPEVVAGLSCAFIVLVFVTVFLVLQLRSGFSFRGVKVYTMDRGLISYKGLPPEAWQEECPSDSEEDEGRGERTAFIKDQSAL

For `NC/C=C\C(=O)O`, the Potency result in [1], in [2], in assay [3], in assay [4], in [5] and in assay [6] was “inactive” each time. The Potency result in assay [7], in assay [8], in assay [9], in [10] and in assay [11] was “inactive” throughout.

`O=c1cc(O)cc(/C=C/c2ccc(O)c(O)c2)o1`: the Potency entry in assay [1], in assay [2], in assay [3], in assay [4], in assay [5] and in assay [6] was “inactive” throughout. Further, the Potency entry in assay [7], in assay [8] and in [9] was “inactive” throughout. Moreover, the Potency was 44.7 µM (active) in assay [10] and 13.4 µM (active) in assay [11].

Take `CC(C)NCC(O)COc1ccc(CC(N)=O)cc1` (stereo not given): the Potency entry in assay [1], in assay [2], in [3], in assay [4], in assay [5] and in assay [6] was “inactive” throughout. Also, the Potency entry in assay [7], in assay [8], in assay [10] and in assay [11] was “inactive” in each case. The outcome in assay [12] was inactive.

As for `CCCn1c(=O)c(C)cn2nc(N)nc12`, the Potency result in assay [1], in [2], in assay [3], in assay [4], in assay [5] and in [6] was “inactive” in each case. Further, the Potency result in assay [8] and in [9] was “inactive” in each case. In addition, in [12], the result was inactive. Moreover, the Potency in assay [10] is 39.8 µM (active); in assay [11], 29.9 µM (active).

Turning to `CC(C)(C)c1cc(/C=C(\C#N)C(N)=S)cc(C(C)(C)C)c1O`, the Potency entry in assay [1], in assay [2], in [6], in assay [7], in [8] and in assay [9] was “inactive” throughout. In addition, the Potency entry in [10] was “inactive”. Besides, the Potency in assay [3] was 1.17 µM (active); in assay [4], 3.38 µM (active); in [5] it was 4.65 µM (active); in [11], 21.2 µM (active).

Consider `Cc1nc(N=Nc2cc(S(=O)(=O)O)c3cc([N+](=O)[O-])cc(S(=O)(=O)O)c3c2)c(COP(=O)(O)O)c(C=O)c1O`, for which the Potency entry in assay [1], in assay [2], in [3], in assay [4], in assay [5] and in assay [6] was “inactive” throughout. Besides, the Potency result in assay [7], in assay [8], in assay [9] and in [13] was “inactive” each time. Besides, the results for the Potency in [10] and in assay [11] were 56.2 µM (active) and 26.7 µM (active), respectively.

As for `N[C@@H](Cc1ccc(F)cc1)C(=O)O`, the Potency result in assay [1], in assay [2], in [3], in assay [4], in assay [5] and in [6] was “inactive” in each case. Besides, the Potency entry in assay [8], in assay [9], in [10] and in assay [11] was “inactive” throughout. The result in assay [12] was inactive.

As to `O=C1C2C=CC=CC2=NC(=S)N1CCN1CCC(=C(c2ccc(F)cc2)c2ccc(F)cc2)CC1` (stereo not given), the Potency result in [1], in assay [2], in assay [3], in [4], in assay [5] and in [6] was “inactive” throughout. Besides, the Potency result in assay [8], in assay [9] and in assay [10] was “inactive” throughout. Besides, in assay [12], the outcome was inactive.

Turning to `Cn1cc(C(=O)OCC2CCN(CCNS(C)(=O)=O)CC2)c2ccccc21`, the Potency entry in assay [1], in assay [2], in [3], in [4], in assay [5] and in assay [6] was “inactive” in each case. In addition, the Potency entry in assay [8], in assay [9], in assay [10] and in assay [11] was “inactive” in each case. In [12], the outcome was inactive.

On to `NCCCCN`, for which the Potency entry in [1], in [2], in assay [3], in assay [4], in assay [5] and in assay [6] was “inactive” throughout. Further, the Potency entry in assay [8], in assay [9], in assay [10] and in assay [11] was “inactive” in each case. Moreover, the result in assay [12] was inactive.

Take `N[C@@H](CCCC(=O)O)C(=O)O`: the Potency entry in assay [1], in [2], in [3], in assay [4], in assay [5] and in [6] was “inactive” in each case. The Potency entry in [7], in [8], in assay [9], in assay [10] and in assay [11] was “inactive” in each case.

For the molecule `C#CCn1c(=O)c2c(ncn2C)n(C)c1=O`, the Potency result in assay [1], in assay [2], in assay [3], in [4], in assay [5] and in assay [6] was “inactive” in each case. In addition, the Potency result in [8], in [9], in assay [10] and in assay [11] was “inactive” in each case. Also, in [12], the result was inactive.

As to `O=C(O)C1=CC(=C(c2ccc(O)c(C(=O)O)c2)c2ccc(O)c(C(=O)O)c2)C=CC1=O`, the Potency result in [1], in assay [2], in assay [3], in [4], in assay [5] and in [6] was “inactive” in each case. Moreover, the Potency entry in [9] was “inactive”. Further, the Potency is 11.7 µM (active) in assay [7], 0.464 µM (active) in [8], 25.1 µM (active) in [10] and 21.2 µM (active) in assay [11].

As for `CC(C)(CO)Cc1cc(C(C)(C)C)c(O)c(C(C)(C)C)c1`, the Potency entry in assay [1], in assay [2], in assay [3], in assay [4], in [5] and in assay [6] was “inactive” in each case. In addition, the Potency entry in assay [7], in assay [8], in assay [9], in assay [10] and in [11] was “inactive” throughout.

With `COc1ccc2c(c1)CCC1C2CC[C@@]2(C)C1CC[C@@H]2NCCCCCCN1C(=O)C=CC1=O` (stereo not given in full), the Potency result in assay [1], in [2], in assay [3], in assay [4], in assay [5] and in assay [6] was “inactive” throughout. Also, the Potency entry in assay [7], in assay [9], in [10] and in assay [11] was “inactive” each time. For the same molecule, the result in assay [12] was inactive.

In the case of `O=c1[nH]ccc2c(O)cccc12`, the Potency entry in assay [1], in assay [2], in [3], in assay [4], in [5] and in [6] was “inactive” each time. Moreover, the Potency entry in assay [7], in assay [8] and in [9] was “inactive” throughout. In addition, the Potency in assay [10] was 56.2 µM (active); in [11], 29.9 µM (active).

Consider `CC1CCN(CC[C@H]2CCCN2S(=O)(=O)c2cccc(O)c2)CC1`, for which the Potency entry in assay [1], in [2], in assay [3], in assay [4], in assay [5] and in [6] was “inactive” each time. For the same molecule, the Potency result in assay [7], in assay [8], in assay [9], in [10] and in [11] was “inactive” throughout.

As for `O=C(O)[C@H]1NCCC[C@H]1C(=O)O`, the Potency entry in [1], in assay [2], in assay [3], in [4], in [5] and in assay [6] was “inactive” throughout. For the same molecule, the Potency result in assay [7], in [8], in assay [9], in assay [10] and in assay [11] was “inactive” in each case.

`O=[N+]([O-])c1cccc2cn[nH]c12`: the Potency result in assay [1], in [2], in assay [3], in assay [4], in assay [5] and in assay [6] was “inactive” in each case. Moreover, the Potency entry in [7], in assay [8], in [9], in [10] and in [11] was “inactive” in each case.

Take `O=C(O)Cc1ccc(O)c(O)c1`: the Potency entry in assay [1], in [2], in [3], in assay [4], in assay [5] and in assay [6] was “inactive” each time. Further, the Potency entry in assay [7], in assay [8], in assay [9] and in [11] was “inactive” each time. Moreover, the Potency in assay [10] was 31.6 µM (active).

These data come from PubChem BioAssay (NCATS).
